This is a sample that favours compounds with a hit; in the whole collection about 9.5% have one here.
Tau fibril ThT: inhibitors of human tau fibril formation, thioflavin T binding. recombinant tau K18 P301L, heparin-induced fibrillization, ThT fluorescence. Potency, µM (highest dose often 57.4 µM), inactives show at the highest dose activity, negative = inhibition, most hits filed as inhibitors. actives 2.1% (n = 270,000); note: nearly all actives have a fitted effect of over 55% in size
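Heparin-induced (20 uM) aggregation of recombinant human K18 P301L tau, 15 uM unlabeled with 0.24 uM labeled, pH 7 acetate buffer, 6 hr at 37 C with compound. Fibrils quantified by 30 uM ThT fluorescence after 1 hr ambient incubation.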
HPGD block: inhibitors of human 15-hydroxyprostaglandin dehydrogenase (HPGD); P15428; purified HPGD, NADH fluorescence kinetic, PGE2 substrate; Potency, µM, without a hit: top-dose activity change, negative = inhibition, hits mostly inhibitors; actives 4.3% (n = 150,000); AID 894; active = well fitted inhibition curve with a large enough effect, not every such curve was filed as active; inconclusive = small, poorly fitted or top-dose-only effect, or another doubt; inactive = no such curve, though single readings can be large or run the other way
Target sequence (P15428 whole entry, looked up): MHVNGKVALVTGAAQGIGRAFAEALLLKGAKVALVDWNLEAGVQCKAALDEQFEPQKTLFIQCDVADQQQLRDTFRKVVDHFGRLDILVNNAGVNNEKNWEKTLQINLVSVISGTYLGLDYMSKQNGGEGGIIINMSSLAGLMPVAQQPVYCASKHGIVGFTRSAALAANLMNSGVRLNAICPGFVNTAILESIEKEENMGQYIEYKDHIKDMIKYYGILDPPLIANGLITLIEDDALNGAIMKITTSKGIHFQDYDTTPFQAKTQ
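20 nM HPGD preincubated 15 min at room temperature with compound in 50 mM Tris-HCl pH 8, 0.01% Tween 20. Started with 1 mM NAD+ and 30 uM prostaglandin E2; NADH fluorescence (360/450 nm) read 5 times over 30-s intervals, last minus first.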
Tau FP inhib: inhibitors of human tau fibril formation; K18 P301L tau heparin fibrillization, Alexa594 FP, 6 h; Potency, µM (series often up to 57.7 µM), inactives show at the highest dose activity, negative = inhibition, actives largely listed as inhibitors; actives 0.39% (n = 280,000); P10636; note: nearly all actives have a fitted effect of over 55% in size
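Human tau K18 […] P301L fragment, 15 uM unlabeled plus 0.24 uM Alexa 594-labeled tau (final), with compound and 20 uM heparin in 100 mM sodium acetate pH 7; 6 hr at 37 C, then Alexa 594 FP read.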
ALDH1A1 inh: blocks purified human ALDH1A1 activity; Purified ALDH1A1, NADH fluorescence, propionaldehyde substrate; Potency, µM (series often up to 75.3 µM), for inactives: top-dose activity, negative = inhibition, usual class: inhibitors; P00352; actives 7.3% (n = 220,000); AID 1030; active = well fitted inhibition curve with a large enough effect, not every such curve was filed as active; inconclusive = small, poorly fitted or top-dose-only effect, or another doubt; inactive = no such curve, though single readings can be large or run the other way;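 note: plate controls were no enzyme wells and a reference inhibitor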
NPSR antagonist: neuropeptide S receptor (human) antagonism, cAMP. Q6W5P4. CHO-NPSR cells, cAMP TR-FRET, antagonist mode. Potency, µM (top dose mostly 38.3 µM), for the others: at the top dose activity change, negative = inhibition, actives largely listed as inhibitors. actives 1% (n = 220,000); note: nearly all actives have a fitted effect of over 50% in size
Target sequence (Q6W5P4 whole entry, looked up): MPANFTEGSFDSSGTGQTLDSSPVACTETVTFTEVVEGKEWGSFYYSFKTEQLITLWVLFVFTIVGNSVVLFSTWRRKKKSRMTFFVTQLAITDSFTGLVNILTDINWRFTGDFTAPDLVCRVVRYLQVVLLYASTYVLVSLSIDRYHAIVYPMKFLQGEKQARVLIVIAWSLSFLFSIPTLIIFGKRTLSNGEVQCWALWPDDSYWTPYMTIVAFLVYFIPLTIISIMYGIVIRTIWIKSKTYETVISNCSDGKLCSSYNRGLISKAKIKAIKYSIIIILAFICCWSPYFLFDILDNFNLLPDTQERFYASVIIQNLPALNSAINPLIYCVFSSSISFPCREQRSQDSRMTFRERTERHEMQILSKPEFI
Tau fluor counter: counter-screen for tau fibril formation inhibitors. tau K18 P301L Alexa594 fluorescence, heparin fibrillization. Potency, µM (series often up to 57.7 µM), inactives show at the top dose activity change, negative = decrease. actives 0.93% (n = 280,000). AID 1463; note: nearly all actives have a fitted effect of over 55% in size
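Human tau K18 P301L (15 uM unlabeled, 0.24 uM Alexa 594-labeled) in 100 mM sodium acetate pH 7 with 20 uM heparin, 6 hr at 37 C. ThT 30 uM added, 1 hr ambient; Alexa 594 FP and total fluorescence read at 555/632 nm.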
* hit, by the source's call; u = inconclusive; x = no result shown; ! = a repeat was not active; [ ] = dose if it differs, or a comment. Unless noted, calls come from the whole dose curve; as a rule, active = well fitted curve in the direction sought with a large enough effect; inconclusive = small, poorly fitted or top-dose-only effect, or another doubt; inactive = no such curve, though single readings can be large; an effect the other way counts as inactive or inconclusive. Unless noted, % is set by controls: 0 for no effect and ±100 for the full control effect; potency is the fitted concentration of half-maximal effect.

SMILES	Tau fibril ThT	HPGD block	Tau FP inhib	ALDH1A1 inh	NPSR antagonist	Tau fluor counter
O=C(Oc1ccccc1)N1CCC2(CCCN(Cc3ccccc3)C2)CC1	x	-5%	x	u	x	x
CC1CCN(CC(=O)c2ccc3c(c2)OCCO3)CC1	-12%	x	-1%	7.9µM*	14%	-4%
N[C@H](Cc1c[nH]c2ccccc12)P(=O)(O)O	x	-6%	x	12%[13.5 µM]	x	x
O=[N+]([O-])c1ccc(N2CCCC2)c2ccncc12	13µM*	x	0%	-7%	-40%	-10%
Nc1nc(N)c(N=Nc2ccc([As](=O)(O)O)c(O)c2)c(N)n1	x	-3%	x	9%[13.5 µM]	x	x
Cc1ccc(CC2C(=O)N(C)C(=O)N(C)C2=O)s1	u	u	u	20µM*	-11%[46.1 µM]	-10%
CCCC12CN3CC(C)(CN(C1)C3c1c(C)[nH]c(=O)[nH]c1=O)C2=O (centres undefined)	-3%	x	-4%	x	x	-5%
CCN1CCN(C(=O)COc2ccc(S(=O)(=O)N(C)Cc3ccccc3)cc2)CC1	-3%	-25%	0%	u	-13%[46.1 µM]	-1%
Cc1cc(/C=C2\C(=O)NC(=O)N(c3cccc(Br)c3)C2=O)c(C)n1C	-2%	-9%	-13%	-4%	-6%	8%
CCc1ccc(NC(=O)c2ccc(F)c(S(=O)(=O)N3CCC4(CC3)OCCO4)c2)cc1	4%	x	-13%	x	x	u
O=C(/C=C/c1ccccc1)c1c(O)n(CCc2ccccc2)c(=O)[nH]c1=O	u	-4%	-5%	1%	13µM*	-12%
O=c1c2ccccc2nc(-c2ccoc2)n1-c1ccccc1Cl	0%	-20%	-12%	16µM*	-21%[46.1 µM]	-13%
O=C(CSc1ncnc2c1nnn2-c1ccc(F)cc1)NCC1CCCO1 (centres undefined)	u	u	0%	-1%	-14%[46.1 µM]	-8%
CC1(C)C(O)CC(O)[C@]2(C)C1CC(=O)[C@]1(C)C2CC[C@@]2(C)C(c3ccoc3)OC(=O)C3OC321 (some centres undefined)	-8%	-17%	-1%	11%	x	-23%
CC1CCCN(CC(=O)c2ccc(Cl)c(Cl)c2)C1 (centres undefined)	-15%	x	1%	2µM*	12%	3%
COc1ccc2c(c1)[nH]c1c(C)nccc12	0%	u	-1%	5.6µM*	x	-12%
CN1Cc2ccccc2[C@@H]2c3cccc4[nH]cc(c34)C[C@H]21	11µM*	-27%	u	16µM*!	x	u
C=CC(=O)OCC(CC)CCCC (centres undefined)	x	-5%	x	-4%	x	x
COc1cccc(N2CCN(Cc3ccc(Cl)cc3)CC2)c1	-12%	-14%	0%	10µM*	-8%[46.1 µM]	-17%
C[C@H]1CC[C@@H]2[C@@H](C)[C@H]3[C@H](C[C@H]4[C@@H]5CC=C6CC(O[C@@H]7O[C@H](CO)[C@H](O)[C@H](O[C@@H]8O[C@H](CO)[C@@H](O)[C@H](O)[C@H]8O)[C@H]7O[C@H]7O[C@@H](C)[C@H](O)[C@@H](O)[C@H]7O)CC[C@]6(C)[C@H]5CC[C@]34C)N2C1 (some centres undefined)	x	-4%	x	22µM*	x	x
O=S(=O)(O)F	x	-23%	x	-82%	x	x
CCCCOc1nc2ccccc2c(=O)n1-c1ccccc1	-3%	-13%	7%	14µM*	-21%	-6%
CN1CCN(C(=S)c2ccc([N+](=O)[O-])cc2)CC1	-11%	28µM*	-2%	u	13%	-7%
COc1cc(NC(=S)N2CCOCC2)c(OC)cc1Cl	-5%	x	0%	u	-6%	-16%
CCOC(=O)C(O)(c1ccc(NC(=S)NC(=O)c2ccc(Cl)cc2Cl)cc1)C(F)(F)F (centres undefined)	u	-21%	u	8.9µM*	-49%	-26%
SMILES	Tau fibril ThT	HPGD block	Tau FP inhib	ALDH1A1 inh	NPSR antagonist	Tau fluor counter
CN(C)CCc1ccc(O)cc1	-5%	-10%	-5%	5%	x	-7%
N[C@H](CCCCCP(=O)(O)O)C(=O)O	-1%	2%	4%	-3%	0%[46.1 µM]	-1%
CC1(C)C(C(Cl)Cl)C2(Cl)C(Cl)C(Cl)C1(Cl)C2(Cl)Cl (centres undefined)	-13%	-2%	-11%	0%	x	-17%
CC(C)CN1CC2(CCN(C(=O)c3ccncc3)CC2)C1	x	-1%	x	6%	x	x
CC(=O)Nc1ccccc1C(=O)OCC(=O)c1ccccc1Cl	-3%	-10%	0%	-11%	-3%	-5%
C/C=C(/C)C(=O)O[C@H]1C(C)=C2C([C@@H]1OC(=O)CCCCCCC)[C@@](C)(OC(C)=O)C[C@@H](OC(=O)CCC)[C@@]1(O)[C@H]2OC(=O)[C@@]1(C)O (some centres undefined)	u	u	u	u	u	-29%
C=CCN1C(=O)/C(=C/c2cccs2)C(=O)NC1=S	u	3.2µM*	9%	8.9µM*	13µM*	u
COc1cccc(N2C(=O)NC(=O)/C(=C/c3ccc4c(c3)Cc3ccccc3-4)C2=O)c1	u	x	-13%	u	-26%	-15%
CC1=NN(c2ccccc2)C(=O)[C@@H]1N=Nc1ccc([As](=O)(O)O)c(O)c1	x	-6%	x	3.5µM*	x	x
CN1CCCC(C(=O)c2ccccc2)C1 (centres undefined)	-10%	-8%	0%	8%	5%[46.1 µM]	3%
CC[n+]1c(-c2ccccc2)c2cc(N)ccc2c2ccc(N)cc21	4µM*	35µM*!	11µM*	-8%	x	u
Cc1cnc[nH]1	x	-14%	x	0.28µM*	x	x
C[C@@H]1CC[C@H]2[C@@H](C)C(=O)O[C@@H]3OC4(C)CC[C@@H]1[C@]32OO4	-6%	-8%	4%	25µM*	x	-3%
C[C@@]12CC[C@H]3[C@@H](CCC4=CC(=O)CC[C@]43C)[C@H]1CC[C@H]2C(=O)CO	x	-6%	x	5µM*	x	x
CN(C)CCC(C#N)(c1ccccc1)c1ccccc1	x	-8%	x	-9%[13.5 µM]	x	x
O=P(O)(O)CCP(=O)(O)O	x	-6%	x	1%[13.5 µM]	x	x
O=C(CNC(=O)c1cccs1)NCC(=O)OCC(=O)c1ccc([N+](=O)[O-])cc1	u	x	u	2.2µM*	12%	-10%
Cc1ccc(-c2nc3ccccc3c(=O)n2-c2ccncc2)cc1	-4%	-9%	2%	u	5%	-3%
